# In PubChem BioAssay AID430 (Sanford-Burnham Center for Chemical Genomics, 2006):
# In all, about 63,000 compounds went through this assay and about 1,100 (1.7%) were called active. This is one part of a sample in which actives are shown more often than they occur. Measured potencies and affinities stand elsewhere. Unmarked numbers belong to inactive results. Rule as the data show it: active = cytotoxicity above about 50%; inactive = the rest.
# Test: cytotoxicity in HPDE-C7 cells, cell-based, fluorescence, HTS (AID 430);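 also: cells exposed to compound for 48 hours before viability readout; 0% = vehicle and 100% = reference cytotoxic drug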
# Conditions: HPDE-C7 pancreatic duct cells viability, at 10 µM, hits give high values
row,Structure (SMILES),cytotoxicity
1,CCOC(=O)C1CCN(C(=O)Nc2ccccc2Cl)CC1,4%
2,Oc1ccccc1C1Nc2cccc3cccc(c23)N1,-21.5%
3,CN(C)/C=C1\C(=O)c2ccc(N(C)C)nc2CC1c1ccccc1 (configuration not stated),60.7% (active)
4,CCC(=O)Oc1ccc(-c2nc(-c3cccnc3)no2)cc1,-4.4%
5,CC(=O)Nc1ccc(NC(=O)Oc2ccccc2)cc1,-2%
6,CCOc1cc(C(=O)Nc2nnc(C)s2)cc(OCC)c1OCC,-7.4%
7,Nc1c(S(=O)(=O)c2ccccc2)c2nc3ccccc3nc2n1/N=C/c1ccco1,69% (active)
8,O=C1CC(c2cccnc2)c2cc3c(cc2N1)OCCO3 (configuration not stated),5.1%
9,O=C1CC(N2CCN(c3ccccc3)CC2)C(=O)N1c1ccc2c(c1)OCCO2 (configuration not stated),-4.9%
10,CCOc1ccc2nc(NCCO)[nH]c2c1,-2.1%
11,O=C(Cc1cccs1)Nc1cccc(C(=O)Nc2ccco2)c1,54.2% (active)
12,O=c1oc2cc(O)ccc2c2oc3cc(O)ccc3c12,9.7%
13,COCCNS(=O)(=O)c1cccc2cccnc12,-7.9%
14,O=c1cc(-c2ccccc2)[nH]n1-c1nc2ccccc2s1,61.9% (active)
15,N#Cc1nc(-c2ccc(OCc3ccc(Cl)cc3)cc2)oc1NCCCn1ccnc1,-0.4%
16,CCOc1cc2[nH]c(=O)n(CCC(=O)N3CCN(c4ccccc4OC)CC3)c(=O)c2cc1OCC,-8.1%
17,CC(C)(C)OC(=O)N1CCN(c2ccc(NC(=O)c3cc4ccccc4oc3=O)cc2)CC1,-30.1%
18,Cc1cccc2cc(COC(=O)c3cccnc3)c(=O)[nH]c12,8.9%
19,CCCOc1c(OC)cccc1C1CC(=O)Nc2cc3c(cc21)OCCO3 (configuration not stated),70.1% (active)
20,Cc1ccc2[nH]c(=O)c(CNC(C)(C)C)cc2c1,1.4%
21,Cc1cccc2cc(COC(=O)c3ccccn3)c(=O)[nH]c12,-10.7%
22,O=C(OCc1nnc(-c2ccccc2)o1)c1cc(=O)c2ccccc2o1,1.2%
23,Cc1ccc(-c2nsc3c(N4CCN(C(=O)c5ccco5)CC4)ncnc23)cc1,-21.7%
24,Cc1ccc(S(=O)(=O)CCC(=O)OCC(=O)Nc2cc(C)on2)cc1,-14.2%
25,CC(c1ccccc1)N1CNc2c(c(=O)n(C)c(=O)n2C)C1 (configuration not stated),-8.9%
26,COC(=O)c1ccccc1NC(=O)c1nc2nc(C)cc(C)n2n1,8.9%
27,COc1ccccc1CN(Cc1ccco1)S(=O)(=O)c1ccc(-n2cnnn2)c(OC)c1,19.4%
